Source: PubChem BioAssay (National Center for Advancing Translational Sciences (NCATS))
Sampled rows, rich in hits. Any-hit rate of the full collection: about 6%.
DRD3 antagonist: blocks the human D3 dopamine receptor; D3R cells, DiscoveRx beta-arrestin luminescence, antagonist mode; hits give low values; actives 2.5% (n = 360,000); max response, negative = inhibition, %; in the data active means max response below about -50%; inconclusive means no clear call, values can overlap the other calls; further: on the % scale 0 is the no-effect control and ±100 the full control effect
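Cells plated overnight at 1500 cells/well, then exposed to library compounds with dopamine controls for 90 minutes at 37 degrees C. DiscoveRx reagent added for 30–60 minutes at room temperature; luminescence read, quantitative HTS format.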
D1 potentiator: potentiators of human D1 dopamine receptor; potentiation, % at 10 µM; HEK293 TREx D1 cells, calcium flux, dopamine EC20 potentiation; AID 504651; actives 0.036% (n = 360,000); in the data active means potentiation above about 30%; further: 0% is about no effect
Target sequence (P21728 whole entry, looked up): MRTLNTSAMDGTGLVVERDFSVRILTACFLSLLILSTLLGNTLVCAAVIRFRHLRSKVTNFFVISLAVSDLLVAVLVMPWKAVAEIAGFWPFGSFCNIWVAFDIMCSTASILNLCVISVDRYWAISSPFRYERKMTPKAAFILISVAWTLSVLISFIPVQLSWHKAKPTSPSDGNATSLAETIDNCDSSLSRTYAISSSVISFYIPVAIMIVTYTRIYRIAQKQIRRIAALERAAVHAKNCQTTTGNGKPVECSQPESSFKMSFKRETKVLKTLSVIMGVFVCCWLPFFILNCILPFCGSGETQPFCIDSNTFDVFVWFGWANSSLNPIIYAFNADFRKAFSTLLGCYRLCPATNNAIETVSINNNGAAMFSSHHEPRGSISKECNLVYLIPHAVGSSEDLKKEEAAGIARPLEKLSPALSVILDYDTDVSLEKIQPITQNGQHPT
D1 antag: blocks dopamine activation of the human D1 receptor; activity change, negative = inhibition, % at 10 µM; HEK293 TREx D1 cells, calcium flux, dopamine EC80; hits give low values; P21728; actives 3.2% (n = 360,000); AID 504652; in the data active means activity change below about -30%; further: on the % scale 0 is the no-effect control and ±100 the full control effect
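Kinetic fluorescence of a calcium dye serves as the read-out. D1-expressing Hek293 Trex cells, induced overnight at 30 C, are exposed to compound for 180 s before an EC80 dopamine addition, then read 180 s further.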
D1 agonist: activates the human D1 dopamine receptor; activation, % at 2 µM; AID 504660; P21728; HEK293 T-REx D1 cells, calcium flux, agonist mode; actives 1% (n = 360,000); in the data active means activation above about 30%; further: 0% is about no effect
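Inducible HEK293 T-REx D1 cells, force-coupled to calcium signalling, were plated at 4000 cells/well with tetracycline and held overnight at 30 C. After no-wash calcium dye loading, compound-evoked calcium rise over 180 s flagged agonists.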
Chronic BCR inh: blocks chronic active B-cell receptor signaling | ABC-DLBCL IkBa-CBG/CBR reporter, luminescence ratio, 4 h | Potency, µM (top dose mostly 46.1 µM), for the others: top-dose activity change, negative = inhibition, hits mostly inhibitors | actives 0.05% (n = 340,000) | AID 493014; active means well fitted inhibition curve with a large enough effect in the signal ratio, with a control signal flat, not every such curve was filed as active; inconclusive means small, poorly fitted or top-dose-only effect, or effect the other way, or a change in a side signal; the % refers to the signal ratio;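 further: potency means the concentration at half of the fitted maximal effect; plate controls were basal doxycycline-induced cells for no effect and cells given 10 µM MG132 for full effect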
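TMD8 ABC-DLBCL cells carrying doxycycline-inducible green luciferase fused to IkappaBalpha plus unfused red luciferase were exposed to compounds (up to 46 uM) for 4 hrs at 37C. Activity came from the overlap-corrected green/red luminescence ratio.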
DRD3 agonist: D3 dopamine receptor (human) agonism; P35462; max activation, %; actives 0.58% (n = 410,000); D3R DiscoveRx beta-arrestin cells, luminescence, 90 min; AID 652048; in the data active means max activation above about 30%; further: 0% is about no effect
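Cells at 1500/well, incubated overnight, then treated with pinned compounds (dopamine as control) for 90 min at 37 degrees C. DiscoveRx reagent added for 30 - 60 minutes at room temperature; luminescence read.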
Active calls of the source: *; ? = inconclusive; nt = not tested or not shown; ! = repeats disagree.

SMILES | DRD3 antagonist | D1 potentiator | D1 antag | D1 agonist | Chronic BCR inh | DRD3 agonist
CC(=O)Nc1cc(C(=O)NCc2ccccc2Cl)ccc1Sc1ccc(F)cc1 | nt | -1 | 23 | -2 | ? | 6
O=C(NCc1ccccn1)c1ccc(NS(=O)(=O)c2cccc(Cl)c2)cc1 | -61* | -3 | 17 | 3 | ? | -15
CCOc1ccc(-c2[nH]nc3c2C(c2cccnc2)C(C#N)=C(N)O3)cc1 (stereo not given) | -51* | -2 | -12 | 0 | ? | -1
CCN(Cc1ccccc1)C(=O)Cn1c(=O)n(-c2ccc(F)c(Cl)c2)c(=O)c2sc3ccccc3c21 | nt | 0 | 10 | -1 | nt | 1
CN(C)S(=O)(=O)Oc1ccsc1C(=O)Nc1cccc(Cl)c1 | 5 | -2 | -42* | 0 | 7% | 3
CCN1CCN(CC(O)COc2cccc(OC)c2)CC1 (stereo not given) | 30 | 0 | 9 | 1 | -3% | 4
Cc1ccc2onc(CNC(=O)Nc3ccccc3C#N)c2c1 | nt | -1 | 5 | 1 | nt | 10
CCOC(=O)c1cccc(NC(=O)[C@H](CSCc2ccccc2)N2Cc3ccccc3C2=O)c1 | nt | -4 | 8 | 7 | nt | 0
COc1cc(NC(=O)c2cc3c(=O)n(Cc4cccs4)ccc3nc2C)cc(OC)c1OC | nt | -4 | 0 | 0 | nt | -18
Cc1ccc(SCC(=O)Nc2ccc(O)c(-c3nc4cc(C)ccc4o3)c2)cc1 | nt | -1 | -83* | -1 | nt | 1
CCNc1c(NS(=O)(=O)c2ccc(Br)s2)c(=O)oc2ccccc12 | -11 | -3 | -41* | -3 | ? | 3
COc1ccc(C2C=C(c3ccc(C)c(C)c3)Nc3ncnn32)c(OC)c1OC (stereo not given) | -68* | -4 | -27 | 1 | ? | -14
O=C1Nc2ccc(F)cc2C12Nc1ccccc1-c1nnc(SCc3ccccc3)nc1O2 (stereo not given) | -81* | nt | nt | nt | ? | -37
O=C(NC12CC3CC(CC(C3)C1)C2)c1ccc([N+](=O)[O-])o1 | -6 | -1 | -48* | 1 | -2% | 4
O=C(COC(=O)C1(c2ccccc2F)CCCC1)NCc1ccc2c(c1)OCO2 | 5 | -7 | -23 | 11 | ? | -12
CCCNc1c(F)c(F)c2c(C)c3ccccc3nc2c1F | 0 | -6 | 4 | 41* | 5% | -2
CC1(c2nnnn2Cc2ccccc2)CCC(=O)N1Cc1ccco1 (stereo not given) | -4 | nt | nt | nt | nt | -5
CCCCC(=O)OCC(=O)[C@H]1[C@H](C)C[C@H]2[C@@H]3C[C@H](F)C4=CC(=O)C=C[C@]4(C)[C@@]3(F)[C@@H](O)C[C@@]21C | nt | nt | nt | nt | nt | 9
COc1ccccc1-c1cc(C(=O)N/N=C/c2ccoc2)c2ccccc2n1 | -51* | 0 | -3 | 8 | -1% | -8
COc1ccc(C[C@H]2CN3C(=NC[C@H]3C)N2CCNC(=O)c2ccc(C)c(Br)c2)cc1 | -57* | -6 | 17 | 2 | -13% | -47
O=S(=O)(NCCN1CCOCC1)c1cc(Cl)c(Cl)cc1Cl | 3 | -5 | -31* | 6 | 6% | 1
CC(=O)Nc1cc(-c2ccccc2)nn1Cc1cccc(Cl)c1 | nt | -3 | -2 | -1 | nt | 5
Cc1cc(O)c(NC(=S)NC(=O)c2ccc(-c3ccc(Cl)cc3)o2)cc1C | -76* | -2 | -34* | 2 | 0% | -32
COc1ccc(-c2nnc(CSc3nc4ccccc4c(=O)n3CC(C)C)o2)cc1OC | -14 | -5 | -27 | 4 | ? | 33*
COc1ccc(Cc2nc3ccc(C(=O)N4CCCCC4CO)cc3o2)cc1OC (stereo not given) | 17 | nt | nt | nt | nt | 2
O=C1CCCN1c1ccc(CNS(=O)(=O)c2ccc(F)cc2)cc1 | -57* | 0 | -6 | 14 | 0% | 0
CCc1ccccc1NC(=O)Nc1ccc2snnc2c1 | nt | -4 | -19 | 33* | nt | 0
